Source: PubChem
Rows were chosen to be rich in hits. Some 21% of all compounds tested hit in one or more screens of this group.
CHX counter: counter-screen hit for Shiga toxin inhibitors, cycloheximide; cell reporter, cycloheximide protein synthesis inhibition counterscreen; max response, %; actives 12% (n = 300,000); AID 2314; in the data active = max response mostly above about 13%, no sharp cut-off; inactive = mostly below about 14%; also: read at 38.3 µM for the half of the compounds with a filed dose; 0% is about no effect
Pf growth 96h: P. falciparum growth inhibition at 96 hour, primary screen for plastid delayed-death inhibitors; actives 6.9% (n = 320,000); Potency, µM (top dose mostly 28.7 µM), inactives show at the highest dose activity change, negative = inhibition, usual class: inhibitors; P. falciparum luciferase reporter growth, 96 h; AID 504834; also: potency is read from the fitted curve at half-maximal effect; % is scaled to controls: 0 for no effect and ±100 for the full control effect
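Erythrocytes infected with luciferase-expressing P. falciparum were dispensed at 2% hematocrit and 0.05% parasitemia (final), then incubated with compounds 96 hours at 37 C in 5% CO2. Luminescence after detection reagent addition reported growth.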
NS1 function inh: inhibitors of influenza NS1 protein function; Potency, µM (series often up to 46.1 µM), inactives show at the top dose activity, positive = more growth; actives 0.4% (n = 270,000); calls by dose curve; also: potency is read from the fitted curve at half-maximal effect; actives are rising curves; nearly all actives have a fitted effect of over 50% in size
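In this qHTS, NS1 from influenza A is expressed in budding yeast, where it slows growth. Cells are switched from glucose to 2% galactose medium (pH 6.0, -URA), treated with compound, and growth recovery is read at OD600.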
Pf growth 48h: inhibits P. falciparum growth in the first generation, 48 h; P. falciparum luciferase growth in erythrocytes, 48 h; Potency, µM (doses to about 28.7 µM), inactives show top-dose activity change, negative = inhibition, usual class: inhibitors; actives 5.9% (n = 310,000); also: potency is read from the fitted curve at half-maximal effect; % is scaled to controls: 0 for no effect and ±100 for the full control effect
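Luminescence readout; reporter = integrated firefly luciferase in P. falciparum. RBC culture at 2% hematocrit, 0.1% parasitemia final, 37 C/5% CO2; decreased signal taken as growth inhibition.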
Shiga inhibitor: inhibitors of Shiga toxin in Vero cells. Vero cells, Shiga toxin protein synthesis inhibition reporter. inhibition, % at 38.7 µM. actives 9.2% (n = 290,000). AID 2315; in the data active = inhibition mostly above about 28%, no sharp cut-off; inactive = mostly below about 43%; also: 0% is about no effect
SARS PLpro yeast: inhibitors of SARS-CoV papain-like protease in yeast; S. cerevisiae expressing SARS-CoV PLpro, growth rescue; Potency, µM (doses to about 32.9 µM), without a hit: at the top dose activity, positive = growth rescue, hits mostly activators; actives 0.19% (n = 330,000); AID 485353; calls by dose curve; also: potency is read from the fitted curve at half-maximal effect; 0% is about no effect; nearly all actives have a fitted effect of over 55% in size
* hit, by the source's call; ? = inconclusive; . = no result shown; [ ] = remark or other dose. Unless noted, calls follow the shape of the dose curve; as a rule, active = well fitted inhibition curve with a large enough effect; inconclusive = small, poorly fitted or top-dose-only effect, or another doubt; inactive = no such curve, though single readings can be large or run the other way.

SMILES	CHX counter	Pf growth 96h	NS1 function inh	Pf growth 48h	Shiga inhibitor	SARS PLpro yeast
Cc1cc(C)c2nc(C)cc(Nc3ccc(C(=O)NCCO)cc3)c2c1	1.2	11.7µM*	2.8%	10.4µM*	-3.2	-0.5%
Cc1ccc(NC2CCCN(C(=O)c3ccccn3)C2)cc1C (configuration not stated)	9.5	13.1µM*	14.7%	2.1%	-4.2	1.0%
Clc1ccccc1Cn1nnc2c(NCC3CC3)ncnc21	16.6	?	-1.6%	?	22.4	-5.6%
COc1cc2nc(Nc3ccc(F)cc3)nc(N)c2cc1OC	16.5*	27.4%	-2.7%	0.522µM*	9.2	-1.4%
CC(=O)c1cccc(Nc2cc(C)nc3ccccc23)c1	2.1	-26.7%	0.7%	17.6%	10.7	1.3%
CCN(CC)P1(=O)OC(c2cc(OC)c(OC)c(OC)c2)=Nc2c1c(C)nn2-c1ccccc1 (configuration not stated)	-2.6	.	-37.6%	10.4µM*	13.7	-16.0%
O=C(Nc1ccc(N2CCCCC2)cc1)C(Cl)c1ccccc1 (configuration not stated)	45.7*	-2.8%	13.8%	-13.4%	84.2	0.9%
O=C(c1ccco1)N1CCCC(c2nc3c(nnn3Cc3cccc(Cl)c3)c(=O)[nH]2)C1 (configuration not stated)	-6.7	52.5%	7.7%	?	-8.3	7.5%
COc1ccc(CCNC(=O)CCCn2c(=O)c3cccn3c3cccnc32)c(OC)c1	7.7	10.4µM*	13.3%	?	-2.9	0.7%
CCCCn1c(SCC(=O)Nc2cccc(OC)c2)nc2ccc(N3CCOCC3)cc2c1=O	8.2	.	-26.4%	9.28µM*	-39.6	-4.4%
O=c1c(Cc2ccccc2)c(O)ccn1Cc1ccc2c(c1)OCO2	1.9	-6.4%	6.0%	-11.0%	-2.9	0.7%
COc1cccc(NC(=O)CSc2nc3ccccc3c(=O)n2CCCC(=O)NCC2CCCO2)c1 (configuration not stated)	-2.5	9.28µM*	-30.6%	?	2.0	0.4%
Cc1ccccc1N1CC(C(=O)Nc2nnc(SCCN3CCOCC3)s2)CC1=O (configuration not stated)	5.1	4.15µM*	?	?	4.8	-1.3%
Cc1ccc(CNC(=O)Nc2ccccc2)cc1	33.3*	0.0%	-79.5%	192.8%	123.4*	-4.6%
CCCN1C(=O)/C(=C/c2ccccc2OCc2ccc(C(=O)O)cc2)NC1=S	-3.3	?	.	-14.1%	10.7	4.2%
N#CC(=NCc1cccnc1)C1=C(O)c2ccccc2C1=O	1.5	?	-1.6%	-6.8%	-11.9	-1.8%
CN(C)C(CNC(=O)c1cccc(S(=O)(=O)NCc2ccccc2)c1)c1ccco1 (configuration not stated)	.	-23.5%	.	?	.	4.4%
COc1ccc2oc(C(=O)OCC(=O)NCc3ccccc3OC)c(C)c2c1	.	-7.5%	.	-1.2%	.	-0.4%
COc1ccc(CNC(=O)CNC(=O)c2ccc(Br)o2)cc1OC	13.8	14.0%	6.3%	7.1%	-22.2	-2.4%
Cc1cccc(NC(=O)N2CCN(Cc3ccc(Cl)cc3)CC2)c1	-1.7	?	.	12.9%	-5.0	-1.2%
COc1ccc(CCNC(=O)CCCn2c(=O)c3cccn3c3cccnc32)c(OC)c1OC	2.7	13.1µM*	-2.0%	?	-2.4	4.5%
Cc1cc(/C=C2\Sc3ccccc3N2C)cc(C)[n+]1CC1CCCO1 (configuration not stated)	-0.9	?	-43.5%	?	-7.2	-5.0%
O=C(N/N=C/c1ccco1)c1cc2ccccc2o1	41.6*	12.1%	-46.9%	21.9%	58.8*	-16.6%
CC(=O)c1cccc(Nc2cc(C)nc3c(C)cccc23)c1	5.2	-105.1%	0.3%	11.7µM*	19.8	1.9%
Cc1oc(-c2cccc(F)c2)nc1CN1CCCCC1CCc1ccccn1 (configuration not stated)	-4.4	?	3.4%	13.1µM*	6.5	-0.7%
SMILES	CHX counter	Pf growth 96h	NS1 function inh	Pf growth 48h	Shiga inhibitor	SARS PLpro yeast
CCC(CO)NC1=C([N+](=O)[O-])C(=O)CC(C)(C)C1 (configuration not stated)	-5.5	-13.7%	2.3%	3.1%	-11.5	14.5%
Clc1ccccc1Cn1nnc2c(Nc3ccccc3)ncnc21	15.6*	?	-13.7%	-8.4%	79.2	-1.2%
Cc1nn(CC(=O)Nc2cccc(S(N)(=O)=O)c2)c(C)c1[N+](=O)[O-]	1.9	?	?	-0.2%	-2.2	12.0%
Cn1c(=O)oc2cc(S(=O)(=O)CCC(=O)Nc3ccccc3)ccc21	-9.6	?	-3.2%	11.2%	-6.6	-5.9%
O=Cc1ccccc1OCCOc1ccc([N+](=O)[O-])cc1	25.6*	?	.	1.9%	43.1	-9.2%
Cc1cc(=O)[nH]c(SC(C)C(=O)Nc2cccc3ccccc23)n1 (configuration not stated)	-1.2	-2.7%	-5.2%	21.9%	13.4	0.9%
COc1ccccc1NC(=S)NC1CCCCCC1	-1.2	?	-23.1%	-0.2%	31.0	-32.9%
O=[N+]([O-])c1ccc(-n2nnnc2CN2CCCCC2)cc1	-0.2	-1.9%	-2.6%	10.4%	-11.5	1.4%
COc1ccc(C(=O)NC2CCCc3ccccc32)cc1Br (configuration not stated)	-2.3	?	-48.8%	?	22.1	-7.0%
CCCCn1nnc(NC(=O)c2ccc(-c3ccccc3[N+](=O)[O-])o2)n1	27.5*	8.28µM*	-6.5%	-13.5%	49.5*	-1.0%
Cc1cc(=O)oc2cc(OCC(O)Cn3ccnc3)ccc12 (configuration not stated)	-1.3	-0.2%	-3.9%	38.0%	.	6.6%
COc1ccccc1N(C)S(=O)(=O)c1ccc(C(=O)OCC(=O)NCCC2=CCCCC2)cc1	-3.9	4.4%	?	20.3%	1.7	0.1%
O=C(c1ccco1)N1CCN(c2ncnc3c2nnn3Cc2ccccc2Cl)CC1	8.2	-24.0%	-24.8%	11.7µM*	-8.6	-18.7%
CN(C)c1cc[n+](CC(=O)c2ccc(-c3ccccc3)cc2)cc1	-0.2	?	.	4.65µM*	-3.3	-8.8%
COc1ccc(C2CC(c3ccc(C)cc3)=NN2C(=O)c2ccccc2)cc1 (configuration not stated)	1.9	?	-0.6%	?	-5.8	-2.9%
CNC1=CN(O)C(c2ccccc2)=c2cc(Cl)ccc2=N1	-0.4	13.5µM*	.	19µM*	4.0	.
COc1ccc(CCN2C(=S)N(C)C(=O)C2CC(=O)Nc2ccc(F)cc2)cc1 (configuration not stated)	-2.5	13.1µM*	2.9%	?	-8.6	-0.5%
COc1ccc(/C=N/NC(=O)c2ccc(Br)o2)cc1Cn1cc([N+](=O)[O-])cn1	38.9*	-22.2%	6.1%	25.5%	76.9*	14.1%
COc1ccc(OC)c(-c2csc(NC(=O)c3ccc4c(c3)OCO4)n2)c1	18.4*	0.0%	.	62.8%	62.8*	3.3%
CC(=O)NC(CC(=O)Oc1ccc(C)cc1Br)c1ccccc1 (configuration not stated)	-4.1	?	-11.0%	-14.6%	-19.2	-0.6%
O=C(Nc1ccc(C(=O)O)cc1)/C(=C\c1ccco1)NC(=O)c1ccc(Br)o1	-7.1	13.1%	7.0%	4.4%	-3.7	-15.0%
Cc1nonc1C(=O)N/N=C/c1ccc(O)cc1O	-4.0	22.9%	1.6%	6.7%	7.7	0.4%
O=C(O)c1cnc2[nH]c3ccccc3n2c1=O	1.0	2.7%	3.3%	4.5%	23.1	0.4%
Cc1cccc(N2CC(C(=O)Nc3nnc(SCCN4CCOCC4)s3)CC2=O)c1 (configuration not stated)	-2.7	?	-7.5%	-14.4%	-5.1	-0.7%
COc1ccccc1-c1nc(SCc2ccccn2)n[nH]1	41.3*	46.5%	-14.3%	50.3%	75.8*	-4.9%
